Compound activity as filed in PubChem.
Hits are enriched below; roughly 12% of the tested compounds scored in any of these assays.
Shiga inhibitor: A qHTS for Small Molecule Inhibitors of Shiga Toxin. Vero cells, Shiga toxin protein synthesis inhibition reporter. inhibition, % at 38.7 µM. 290,000 tested, 9.2% active. AID 2315, 2010; in the data active = inhibition mostly above about 28%, no sharp cut-off; inactive = mostly below about 43%
SARS PLP yeast: qHTS of Yeast-based Assay for SARS-CoV PLP; S. cerevisiae expressing SARS-CoV PLpro, growth rescue; Potency, µM (top dose mostly 32.9 µM), hits mostly activators; 330,000 tested, 0.19% active; AID 485353, 2010; note: nearly all actives have a fitted effect of over 55% in size
Cycloheximide cs: Cycloheximide Counterscreen for Small Molecule Inhibitors of Shiga Toxin; max response, %; cell reporter, cycloheximide protein synthesis inhibition counterscreen; 300,000 tested, 12% active; in the data active = max response mostly above about 13%, no sharp cut-off; inactive = mostly below about 14%; note: read at 38.3 µM for the half of the compounds with a filed dose
NS1 function inh: qHTS Assay for Inhibitors of Influenza NS1 Protein Function. Potency, µM (doses to about 46.1 µM). 270,000 tested, 0.4% active; note: actives are rising curves; nearly all actives have a fitted effect of over 50% in size
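Growth recovery, yeast-based: influenza A NS1 expressed in S. cerevisiae causes slow growth, and suppressors are detected by OD600. The parent strain without NS1 is used as positive control.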
Large screens that a line does not name were inactive. Unless noted, calls come from the whole dose curve.

CC(=O)Nc1ccc(S(=O)(=O)N(C)CC(=O)N(C)Cc2sccc2C)cc1	none (no result: Shiga inhibitor, Cycloheximide cs, NS1 function inh)
CCOC(=O)c1sc(NC(=O)Nc2ccc(Cl)cc2)cc1C	Shiga inhibitor 67, Cycloheximide cs 46
COc1ccc(NC(=O)N2CCN(S(C)(=O)=O)CC2)cc1	none
O=C(N/N=C/c1ccc([N+](=O)[O-])cc1)c1[nH]ncc1Br	Shiga inhibitor 81.6, Cycloheximide cs 46.7 (no result: NS1 function inh)
Cc1c(C(=O)N/N=C/c2cccc(O)c2)nnn1-c1nonc1N	none
O=C(NN=C1CCCCCCCCCCC1)c1ccccc1F	Shiga inhibitor 70, Cycloheximide cs 78
CC(C)(C)c1nn(-c2ccccc2)c2[nH]c(=O)c(CNc3ccc4c(c3)OCCO4)cc12	Cycloheximide cs 16
COC(=O)c1ccc2c(=O)n(C3CCCCC3)c(SCC#N)nc2c1	Shiga inhibitor 70.9
COc1cc2c(cc1OC)CN(C1CCC(C)CC1)CC2 (stereo unspecified)	none
CSc1ccc(/C=C/C(=O)Nc2ccccc2)cc1	none (no result: NS1 function inh)
Cc1ccc(C(=O)Nc2ccccc2C(=O)Nc2ccccn2)cc1Cl	none
CCOC(=O)N1CCN(CC(=O)c2ccc(O)cc2O)CC1	none (no result: SARS PLP yeast)
COc1cc(/C=N/Nc2snc(SC)c2C#N)ccc1O	Cycloheximide cs 27
O=C(NCCCc1ccccc1)c1ccc(F)cc1	Shiga inhibitor 55, Cycloheximide cs 34
COC(=O)/C=C1\SC(N2CCOCC2)=C(c2ccc(OC)cc2)C1=O	none (no result: NS1 function inh)
COc1ccccc1C(=O)NC(C)c1ccc(-n2ccnc2)cc1 (stereo unspecified)	none
Cc1ccc(-n2nnc(-c3ccnc4ccccc34)n2)cc1	Shiga inhibitor 59, Cycloheximide cs 29
CCOc1ccc(C(=O)NCC(c2cccs2)N(C)C)cc1 (stereo unspecified)	Shiga inhibitor 28, SARS PLP yeast inconclusive, Cycloheximide cs 35
COC(=O)c1cc(Br)cn1S(=O)(=O)c1ccccc1	none
CC(=Nc1ccccc1)c1sc2ccccc2c1O	Shiga inhibitor 139, Cycloheximide cs 50
O=C(Nc1cccc(S(=O)(=O)N2CCOCC2)c1)c1ccccn1	none
CCC(C(=O)Nc1ccc(S(=O)(=O)Nc2ncccn2)cc1)c1ccccc1 (stereo unspecified)	none
CCOC(=O)C1(CC2CC2)CCN(C(=O)c2ocnc2C)CC1	Shiga inhibitor 76, Cycloheximide cs 44
COc1cc(NC(=O)c2cccs2)ccc1NC(=O)c1ccco1	Shiga inhibitor 126.7, Cycloheximide cs 40.3
CC(=C/c1ccc(C(C)C)cc1)/C=N/NC(=O)CSc1ccccn1	Shiga inhibitor 157, Cycloheximide cs 71
Nc1n[nH]c(N)c1N=Nc1ccc(Cl)cc1Cl	Shiga inhibitor 38, Cycloheximide cs 52
O=C(Nc1ccc2ccccc2n1)Nc1cccs1	none
NC(=O)C1CCN(C(=S)c2ccc(-c3ccc(Br)cc3)o2)CC1	Shiga inhibitor 78, Cycloheximide cs 37 (no result: NS1 function inh)
Fc1ccccc1CSc1ncnc2c1oc1ccccc12	none
Cc1nc(N)sc1-c1csc(Nc2ccccc2)n1	Shiga inhibitor 52, Cycloheximide cs 25
CC(C)N(C(=NCc1ccccc1)NC(=O)c1ccccc1)C(C)C	none (no result: Shiga inhibitor, Cycloheximide cs, NS1 function inh)
O=C(COC(=O)c1ccco1)c1ccc(Cl)cc1	Shiga inhibitor 104, Cycloheximide cs 29
O=C(c1ccccc1)c1nnc(-c2ccccc2F)o1	Shiga inhibitor 68.7, Cycloheximide cs 44.7
COc1ccc(CNC(=O)COC(=O)C2=COCCO2)cc1	none
COc1ccc(C(=O)NNC(=O)C2CCN(S(=O)(=O)c3ccc(C)cc3)CC2)cc1	none
CC(=O)c1cc(C(=O)Nc2ccc3ccccc3c2)c(C)o1	none
Cc1nn(-c2ccccc2)c2c1C(c1ccccc1)C(C#N)=C(N)O2 (stereo unspecified)	none
COc1cc(O)oc1C=Nc1ccc(C(F)(F)F)cc1	Shiga inhibitor 34, Cycloheximide cs 42
COc1cc(OC)c(C2=NOC(C(=O)Nc3ccc4c(c3)OCO4)C2)cc1Cl (stereo unspecified)	none (no result: NS1 function inh)
CN(c1cccc(NC(=O)CCSc2ccccc2)c1)S(C)(=O)=O	Shiga inhibitor 35, Cycloheximide cs 38
CCOC(=O)c1nc2c(ccc3ccccc32)cc1C	Shiga inhibitor 42, Cycloheximide cs 17
COc1ccc(/C=N/NC(=O)COc2cc(C)cc(C)c2)cc1COC(C)=O	none
Cc1ccc(/C=N/NC(=O)c2ccc(-n3cccc3)cc2)o1	none
COc1ccc(N/C=C/C(=O)c2ccc(OC)c(OC)c2)cc1	Shiga inhibitor 56, Cycloheximide cs 24
